Assay outcomes from PubChem.
HT1080NT lethal: kills 2HG-producing HT-1080-NT fibrosarcoma cells | HT-1080-NT fibrosarcoma viability, CellTiter-Glo ATP luminescence, 48 h | Potency, µM (series often up to 46.1 µM), for the others: top-dose activity, negative = less viability, most hits filed as cytotoxic | actives 1.6% (n = 360,000);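 further: NT is the 2HG producing partner of a matched IDH1 knockdown line; 0% = DMSO-treated cells and -100% = media-only wells without cells; nearly all actives have a fitted effect of over 55% in size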
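HT-1080-NT; 750 cells/well; 5% FBS RPMI; 48 h compound, 37 degrees C; CellTiter-Glo luminescence; curve fitting and curve-class assignment.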
SW480 rerep: induces DNA re-replication in SW480 colon adenocarcinoma cells; SW480 DNA re-replication, Hoechst DNA content imaging, 48 h; Potency, µM (doses to about 46.1 µM), for inactives: at the top dose re-replication activation, actives largely listed as activators; AID 624297; actives 1.8% (n = 340,000); further: % of control where 0% means no effect; nearly all actives have a fitted effect of over 55% in size
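Image-based DNA-content assay: after two days of treatment, nuclei were labelled with the DNA dye Hoechst and imaged, and hits were compounds raising the count of nuclei showing high fluorescence intensity.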
KB-3-1 cytotox: kills parental KB-3-1 adenocarcinoma cells; Potency, µM (highest dose often 46.1 µM), most hits filed as cytotoxic; KB-3-1 viability, CellTiter-Glo ATP luminescence, 72 h; actives 1.4% (n = 400,000); further: on the % scale 0 is the no-effect control and ±100 the full control effect; nearly all actives have a fitted effect of over 60% in size
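Here the drug-naive KB-3-1 line serves as comparator for MDR sub-line selectivity; cells received compound titrations, 72 h at 37 °C, then CellTiter-Glo readout.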
HT1080 IDH1KD tx: kills HT-1080 cells with IDH1 knockdown; actives 2% (n = 360,000); AID 686971; HT-1080 IDH1 knockdown viability, ATP luminescence, 48 h; Potency, µM (titrated, usually from 46.1 µM), inactives show at the highest dose activity, negative = toxicity, most hits filed as cytotoxic;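 further: 0% = DMSO wells and -100% = cell-free medium wells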
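Using the IDH1-knockdown HT-1080 line run in the same batch and compound series as the NT line, viability after 48 h at 37 °C was determined by CellTiter-Glo luminescence and expressed as % activity.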
KB-V1 cytotox: kills drug-selected multidrug resistant KB-V1 cells; KB-V1 MDR cells viability, CellTiter-Glo, 72 h; actives 3.4% (n = 400,000); Potency, µM (series often up to 46.1 µM), usual class: cytotoxic; further: on the % scale 0 is the no-effect control and ±100 the full control effect; nearly all actives have a fitted effect of over 60% in size
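KB-V1 cells (P-gp-expressing MDR subline of KB-3-1) in phenol-red-free DMEM with 10% FBS were exposed to library compounds over a concentration series for 72 h at 37 degrees C. Viability read by CellTiter-Glo luminescence; concentration-effect curves fitted after normalization.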
MCF10A rereplic: DNA re-replication induction in MCF 10a cells | MCF 10A DNA re-replication, Hoechst nuclear intensity, 48 h | Potency, µM (top dose mostly 46.1 µM), for the others: at the highest dose activity, positive = re-replication, hits mostly activators | actives 2.9% (n = 350,000) | AID 624296; further: % of control where 0% means no effect; nearly all actives have a fitted effect of over 50% in size
* marks the source's active call; other numbers are inactive results; i = inactive; ? = inconclusive; nt = not tested or not shown. In the library only some 8% were active in any assay of this set; here they are far more common. The call rests on the fitted dose curve; in most records, active means well fitted curve in the direction sought with a large enough effect; inconclusive means small, poorly fitted or top-dose-only effect, or another doubt; inactive means no such curve, though single readings can be large; an effect the other way counts as inactive or inconclusive. Potency means the concentration at half of the fitted maximal effect.

SMILES | HT1080NT lethal | SW480 rerep | KB-3-1 cytotox | HT1080 IDH1KD tx | KB-V1 cytotox | MCF10A rereplic
CCc1nnc(NC(=O)c2ccc(S(=O)(=O)N3CCCc4ccccc43)cc2)o1 | ? | 16µM* | i | 7.1µM* | ? | 9.2µM*
COc1ccc(-c2c(-c3ccc(OC)nc3)c3ccccc3n2C)cc1 | -14% | ? | i | -14% | i | 5.2µM*
COc1ccc(NS(=O)(=O)c2cccc(NC(=O)c3ccccn3)c2)cc1 | -28% | -5% | ? | -29% | 10µM* | -1%
COc1ccccc1C1c2ccc3ccccc3c2Oc2ncn(CCCO)c(=N)c21 (stereo not given) | 21µM* | 130% | i | 23µM* | i | ?
Nc1nc2c(ncn2-c2ccccc2)c(=O)[nH]1 | -4% | -1% | i | -2% | i | 0%
Fc1ccc(C(NCCc2ccccc2)c2nnc(-c3ccccc3Cl)o2)cc1 (stereo not given) | nt | nt | i | nt | i | nt
CCOC(=O)c1c(NC(=O)CSc2nc3ccccc3s2)sc(C)c1C | -2% | 0% | i | -2% | 13µM* | ?
CCc1cc(-c2n[nH]c(=S)n2-c2ccccc2C)cs1 | 11µM* | ? | i | ? | 18µM* | -3%
CCOc1cc2c(cc1O)CCC1C2CCC2(C)C(O)CCC12 (stereo not given) | ? | ? | ? | ? | ? | 1.2µM*
CCOc1ccc(N(CC)C(=O)c2cc3c(s2)-c2ccc(Cl)cc2SC3)cc1 | nt | nt | ? | nt | i | nt
Cc1cccc(C)c1-n1ncc(C(=O)Nc2ccc3c(c2)OCCO3)c1C1CCN(C(=O)OC(C)(C)C)CC1 | nt | nt | i | nt | i | nt
CC(C)/C=C1\CC/C(=C\c2ccc(N(C)C)cc2)C1=O | 12% | ? | i | 17% | ? | ?
COc1ccccc1NS(=O)(=O)c1ccc(Cl)c(NC(=S)NC(=O)C2CCCC2)c1 | -25% | 1% | i | ? | ? | ?
CCC(C)n1c(=N)c(C(=O)NC2CCCCC2)cc2c(=O)n3ccccc3nc21 (stereo not given) | nt | nt | i | nt | i | nt
C[C@@H](c1ccccc1)N1C[C@@H](COCc2ccccc2)Oc2cc(N3CC[C@H](N(C)C)C3)ccc2S1(=O)=O | 2% | nt | ? | 12% | i | nt
CCc1ccc(C(=O)C(C)OC(=O)Cc2n[nH]c(=O)c3ccccc23)cc1 (stereo not given) | ? | ? | 9.2µM* | 13µM* | ? | 15µM*
COC(=O)C(=NNc1c(C)n(C)n(-c2ccccc2)c1=O)C(=O)OC | ? | 7% | i | 30% | i | 1%
CCOC(=O)Cc1csc(NC(=O)CSc2nnc(-c3ccncc3)o2)n1 | -4% | 15µM* | i | 0% | i | 16%
CCOc1ccccc1-c1nnc(SCc2ccc(Cl)cc2)o1 | nt | nt | i | nt | ? | nt
Cc1ccc(S(=O)(=O)N2CCN(C(=O)c3cccs3)CC2)c(C)c1 | -1% | 4.1µM* | i | -2% | ? | 3%
Cc1ccc2c(CN(C)Cc3cccc(Cl)c3)cc(=O)oc2c1C | -27% | 3% | ? | ? | ? | 21µM*
Cc1cc2oc(C(=O)Nc3sc4c(c3C(=O)NCc3ccccc3)CCCC4)cc(=O)c2cc1C | nt | nt | i | nt | i | nt
CCCCCOc1ccc(NC(=O)Cn2c(-c3nonc3N)nc3ccccc32)cc1 | nt | nt | i | nt | ? | nt
O=C(CCl)Nc1cc(S(=O)(=O)N2CCCCCC2)ccc1Cl | 23µM* | ? | 13µM* | ? | 12µM* | ?
COc1cccc(CNC(=O)CCn2cccn2)c1 | nt | nt | i | nt | i | nt
SMILES | HT1080NT lethal | SW480 rerep | KB-3-1 cytotox | HT1080 IDH1KD tx | KB-V1 cytotox | MCF10A rereplic
Cc1cccc(-c2cc3nc(C)cc(NCCCN(C)C)n3n2)c1 | ? | 17% | i | ? | i | ?
N=c1c(C(=O)NCc2ccc(F)cc2)cc2c(=O)n3ccccc3nc2n1Cc1ccco1 | 3% | ? | i | -17% | ? | 6.5µM*
CC(=O)Nc1cc2c(cc1[N+](=O)[O-])-c1ccccc1C2=NO | 4% | 0% | ? | ? | i | -1%
CN(C)c1ccc(/C=C/c2ccnc3c(O)ccc(O)c23)cc1 | nt | nt | i | nt | i | nt
CC1CCc2nc(NC(=O)Nc3ccc4c(c3)OCO4)sc2C1 (stereo not given) | -20% | 1% | 13µM* | ? | i | ?
COc1ccc(C)cc1S(=O)(=O)N(CC(=O)N1CCOCC1)Cc1ccccc1 | 0% | -5% | i | -4% | ? | -5%
CCCCCCSc1cc(-c2nc3ccc(Cl)cn3c2NC2CCCCC2)ccc1OC | 14% | 2% | i | 9% | i | -5%
Cc1cccc(NC(=S)N/N=C2/CCCCc3ccccc32)c1 | -21% | 5% | ? | -27% | 16µM* | ?
COc1ccc(CCN2C(=O)CN(Cc3ccccc3)CC2=O)cc1OC | 17% | -4% | i | 10% | 6.5µM* | 4%
Cc1ccc(C2=NN(C(=O)CCl)C(c3cccs3)C2)o1 (stereo not given) | 4.6µM* | 5.8µM* | ? | 2.3µM* | ? | ?
COc1cc(/C=C2\CC(C(C)(C)C)C/C(=C\c3cc(OC)c(OC)c(OC)c3)C2=O)cc(OC)c1OC (stereo not given) | 12µM* | 7.3µM* | 8.2µM* | 5.8µM* | i | 3.3µM*
CC(=O)Nc1cc2c3c(cccc3c1)-c1ccccc1-2 | -14% | 16µM* | i | -27% | i | 2.3µM*
CC1CCCN(CC(=O)Nc2ccc(S(=O)(=O)N3CCCCC3)cc2)C1 (stereo not given) | 8% | ? | i | 8% | i | 9%
COC(=O)c1ccc(NC(=O)C(=O)N2CCN(C(=S)Nc3cccc(OC)c3)CC2)cc1 | 5% | -27% | i | 24% | 18µM* | -2%
